# Results: the supplement of paper PMC12297408
# Several values for one entry are separate records, joined by “and”; a condition that tells them apart may be missing. Equal values may be shown once.
# Test system: Plasmodium falciparum NF54/iGP1_RE9H ulg8 stage V gametocytes
# Assay: gametocyte viability (luciferase signal relative to DMSO control) (% of DMSO control); higher = less gametocytocidal activity, active = 50 or less
# Details: concentration: 1 µM; exposure time: 72 h
# Outline: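 NF54/iGP1_RE9Hulg8 stage V gametocytes (day 12; ~2.5% gametocytemia, 3% hematocrit) in medium with 0.5% Albumax II were added to 96-well plates of nanolitre-spotted compounds (10 mM DMSO stocks), giving 10 µM or 1 µM, one well each. Plates were incubated 72 h at 37 °C. Then 90 µl was mixed with 10 µl D-luciferin (30 mg/ml) and luminescence was read on an IVIS Lumina II. Viability is relative to the mean of plate DMSO vehicle controls.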
row,Compound,gametocyte viability
1,Cc1cc(Nc2cc(CN3CCOCC3)c3nc(C)c(Cc4ccc(Cl)cc4F)n3n2)n[nH]1,95.6 (inactive)
2,CO[C@H]1C[C@@H]2CC[C@@H](C)[C@@](O)(O2)C(=O)C(=O)N2CCCC[C@H]2C(=O)O[C@H]([C@H](C)C[C@@H]2CC[C@@H](O)[C@H](OC)C2)CC(=O)[C@H](C)/C=C(\C)[C@@H](O)[C@@H](OC)C(=O)[C@H](C)C[C@H](C)/C=C/C=C/C=C/1C [Rapamycin (Sirolimus)],99.3 (inactive)
3,O=S(=O)(NCCNC/C=C/c1ccc(Br)cc1)c1cccc2cnccc12,99 (inactive)
4,CC(C)n1cnc2c(NCc3ccccc3)nc(NCCO)nc21 [N9-isopropyl-olomoucine],92.7 (inactive)
5,Cc1ncc(-c2ccnc(Nc3ccc(S(C)(=O)=O)cc3)n2)n1C(C)C,115 (inactive)
6,COc1cc(Nc2ncc(F)c(Nc3ccc4c(n3)NC(=O)C(C)(C)O4)n2)cc(OC)c1OC [R406(free base)],96.3 (inactive)
7,Clc1ccc(C2(c3ccc(-c4cn[nH]c4)cc3)CCNCC2)cc1,112 (inactive)
8,C[C@@H](N)[C@H]1CC[C@H](C(=O)Nc2ccncc2)CC1,107 (inactive) and 110 (inactive)
9,CCOc1cc2ncc(C#N)c(Nc3ccc(F)c(Cl)c3)c2cc1NC(=O)/C=C/CN(C)C [Pelitinib (EKB-569)],85.3 (inactive)
10,CNC(=O)c1ccccc1Sc1ccc2c(/C=C/c3ccccn3)n[nH]c2c1 [Axitinib],103 (inactive)
11,CCCCCCCCCCCCCCCC(=O)OC(CC(=O)[O-])C[N+](C)(C)C (racemic) [Palmitoyl-DL-carnitine],100 (inactive)
